Assay results: PubChem BioAssay (Tox21)
Active and inactive are the calls of the source. Calls follow the shape of the full dose curve.

Assay: G protein-coupled receptor (GPCR) small molecule agonists, calcium flux assay: HEK293 wild type cell line counter screen (AID 1920065)
Conditions: HEK293 WT calcium flux, fluorescence, agonist mode; series mostly up to 57.6 µM; activation: at the top concentration
Description: U.S. Tox21 Program National Center for Advancing Translational Sciences [NCATS] Division of Preclinical Innovation [DPI] U.S. Environmental Protection Agency [EPA] National Institutes of Environmental Health Sciences [NIEHS] National Toxicology Program [NTP] U.S. Food and Drug Administration [FDA] Assay overview: The increased intracellular calcium release that occurred upon G protein-coupled receptor (GPCR) activation led to the frequent use of calcium flux assays to detect GPCR activation. For the purpose of studying and screening compounds that may activate GPCR, receptor-overexpressing models were typically generated using Hek293 wild-type (WT) cells. In order to eliminate the compounds that may have induced calcium release for non-specific activation, a counter-assay utilizing calcium flux on Hek293 WT cells was performed. The data were formulated in order to serve as a control for any calcium flux detection utilizing Hek293 cells with either GPCR overexpression or gene modification. The procurement of Hek293 WT cells from ATCC. Fluorescence intensity can be utilized to determine the activation of the compound in a calcium flux assay. As a counter control, this cell line was utilized to screen the Tox21 10K compound library.
Assay Protocol Summary: Hek293 cells were dispensed at 1500cells/4uL/well in 1536-well black wall/clear bottom plates using a multidrop dispenser. After the assay plates were incubated at a 37 C/5% CO2 incubator for 18 hours, 4 uL of Calcium Dye Solution was added to each well. The plates were incubated at 37 C for 1 hour. For agonist mode, 23 nL of compounds dissolved in DMSO, positive control (ATP) or DMSO only was transferred to the assay plate by a pin tool station. The fluorescence intensity in the plates was measured using FDSS 7000EX kinetic plate reader with a filter set of Ex/Em=480/540 for 3 min at 1 sec intervals. Each test compound was measured at 15 concentrations and in triplicates.
% is scaled to controls: 0 for no effect and ±100 for the full control effect.

SMILES	activation
COc1ccc(/C=C/S(=O)(=O)NC(=O)c2ccc(C)cc2Cl)cc1	-1.14% (inactive)
CC(C)(O)c1coc(S(=O)(=O)NC(=O)Nc2c3c(cc4c2CCC4)CCC3)c1	-0.331% (inactive)
CC(C)=CCC1C(=O)N(c2ccccc2)N(c2ccccc2)C1=O	0.229% [at 26.5 µM] (inactive)
Cc1nc2ccc(Cl)cc2[nH]1	-0.439% (inactive)
O=C1OC(=O)C2C3C=CC(C3)C12 (stereo not given)	1.03% (inactive)
CN1CCN(C2=Nc3ccccc3Sc3ccc(Cl)cc32)CC1	-2.19% [at 26.5 µM] (inactive)
Cc1cccn2c(=O)c(-c3nnn[nH]3)cnc12	-0.181% [at 11.8 µM] (inactive)
COCCOC(=O)C1=C(C)NC(C)=C(C(=O)OC(C)C)C1c1cccc([N+](=O)[O-])c1 (stereo not given)	-1.15% [at 26.5 µM] (inactive)
NC(=O)COCCN1CCN(C(c2ccccc2)c2ccc(Cl)cc2)CC1 (stereo not given)	-1.01% [at 26.5 µM] (inactive)
CC(C(=O)O)c1cccc(Oc2ccccc2)c1 (stereo not given)	-0.276% [at 26.5 µM] (inactive)
C=CC(=O)OCC(Br)CBr (stereo not given)	-0.552% (inactive)
CC(C)(Oc1ccc(Cl)cc1)C(=O)OCCCOC(=O)C(C)(C)Oc1ccc(Cl)cc1	0.914% [at 26.5 µM] (inactive)
CC(=O)OC1CCC(C(C)(C)C)CC1 (stereo not given)	1.85% (inactive)
CCOC(=O)Nc1ccc(NCc2ccc(F)cc2)nc1N	3.34% [at 26.5 µM] (inactive)
CCCC(=O)O[C@]1(C(=O)CC)CC[C@H]2[C@@H]3CCC4=CC(=O)CC[C@]4(C)[C@H]3[C@@H](O)C[C@@]21C	0.997% [at 26.5 µM] (inactive)
O=S1(=O)c2cccc3cccc(c23)N1CCCN1CCN(c2ccc(F)cc2)CC1	-0.0835% [at 26.5 µM] (inactive)
COC(=O)C1=C(C)NC(C)=C(C(=O)OCCN2CCN(C(c3ccccc3)c3ccccc3)CC2)C1c1cccc([N+](=O)[O-])c1 (stereo not given)	-0.348% [at 26.5 µM] (inactive)
CCCCCCOC(=O)CCC	-1.07% (inactive)
CC(C(=O)O)c1ccc(C(=O)c2ccccc2)s1 (stereo not given)	-1.06% [at 26.5 µM] (inactive)
NC(N)=NC(=O)Cc1c(Cl)cccc1Cl	-0.751% [at 26.5 µM] (inactive)

SMILES	activation
Nc1nc2c(ncn2CCC(CO)CO)c(=O)[nH]1	0.589% [at 26.5 µM] (inactive)
O=C(NCCc1c[nH]c2ccccc12)c1cccnc1	0.793% [at 26.5 µM] (inactive)
CCN(CC)CCOC(=O)C(Cc1cccc2ccccc12)CC1CCCO1 (stereo not given)	2.11% [at 26.5 µM] (inactive)
Cc1nc(C)nc(N2C[C@@H](C)N(c3ccnc([C@@H](C)O)n3)[C@@H](C)C2)n1	-0.0267% [at 26.5 µM] (inactive)
CCC(CO)(CO)COCC(CC)(CO)CO	-0.0969% (inactive)
CC(C)C(=O)OC/C=C/c1ccccc1	0.145% (inactive)
CCOC(=O)CC1(C)OCC(C)O1 (stereo not given)	0.144% (inactive)
COc1cc(C)ccc1O	1.3% (inactive)
COC(=O)CC#N	1.38% (inactive)
Cc1cc(N)c2cc(NC(=O)Nc3ccc4nc(C)cc(N)c4c3)ccc2n1	1.21% [at 26.5 µM] (inactive)
CCCCCCC(O)CO (stereo not given)	0.447% (inactive)
Cc1c(C)c2c(c(C)c1O)CC[C@@](C)(CCC[C@H](C)CCC[C@H](C)CCCC(C)C)O2	-0.18% (inactive)
N[C@@H](CSCCCO)C(=O)O	0.0618% [at 11.8 µM] (inactive)
Cc1ccc2c(c1[N+](=O)[O-])C(=O)c1ccccc1C2=O	-0.404% [at 26.5 µM] (inactive)
COc1ccc(-n2nc(C(F)F)cc2-c2ccc(S(C)=O)cc2)cc1 (stereo not given)	-1.69% (inactive)
Cc1nc2n(c(=O)c1CCN1CCC(c3noc4cc(F)ccc34)CC1)CCC[C@H]2O	-0.871% [at 11.8 µM] (inactive)
c1ccc(CN(CC2=NCCN2)c2ccccc2)cc1	1.01% [at 26.5 µM] (inactive)
C[C@@H]1CC[C@@]2(OC1)O[C@H]1C[C@H]3[C@@H]4CC[C@H]5C[C@@H](O)CC[C@]5(C)[C@H]4CC(=O)[C@]3(C)[C@H]1[C@@H]2C	1.09% [at 5.23 µM] (inactive)
CCOC(=O)CC	0.373% (inactive)
[Cl][Pt-2]([Cl])([Cl])[Cl]	0.0116% (inactive)
